Measured values taken from PubChem BioAssay (NCI).
The panel holds about 83,000 compounds, 20% with a hit somewhere; the sample as a whole holds those more often.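 Each cell line was grown in a 96-well plate and treated with one concentration of compound for 48 hours. Values below 10 were considered active.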 Unmarked numbers belong to inactive results. Calls of active or inactive are those of the source.

Key:
Assay in all cases: NCI-60 one-dose screen, 48 h (100 = growth as untreated, 0 = no growth, -100 = all killed)
Settings in all cases: 10 µM unless noted
[1] = test system: NCI-H23 lung
[2] = test system: NCI-H322M lung
[3] = test system: HOP-62 NSCLC
[4] = test system: NCI-H460 lung
[5] = test system: HOP-92 NSCLC
[6] = test system: NCI-H522 lung
[7] = test system: A549/ATCC NSCLC
[8] = test system: 786-0 renal
[9] = test system: COLO 205 colon

| SMILES | growth [1] | growth [2] | growth [3] | growth [4] | growth [5] | growth [6] | growth [7] | growth [8] | growth [9] |
| --- | --- | --- | --- | --- | --- | --- | --- | --- | --- |
| CCCCCCCCCCCCCCCC[N+]1(C)CCCC1c1cccnc1 (centres undefined) | 25.3% | 88.7% | 53.7% | 23.6% | 5.98% (active) | 41.2% | 41.8% | 52.7% | -21.7% (active) |
| O=C(OC12CC3CC(CC(C3)C1)C2)c1ccc(NCc2cc(O)ccc2O)cc1 | -21.9% (active) | 47.6% | -55.7% (active) | 3.32% (active) | -36.9% (active) | -74.7% (active) | -21.9% (active) | -90% (active) | -71.2% (active) |
| c1ccc2sc(SSN3CC4CCC(CC4)C3)nc2c1 | 107% | 96% | 119% | 115% | – | 28.9% | – | 129% | 128% |
| CN=C(N)N/N=C(\C)c1ccc2c(c1)Cc1ccccc1-2 | 10.7% | -85% (active) | -73.3% (active) | -97.9% (active) | -8.45% (active) | 12.2% | -66.4% (active) | -77.9% (active) | -100% (active) |
| CC(CSc1n[nH]c(=S)s1)c1ccccc1 (centres undefined) | 106% | 118% | 108% | 114% | – | 79.3% | 103% | 111% | 105% |
| CC(/C=N/NC(N)=S)Cc1ccc(C(C)C)cc1 (centres undefined) | 51% | 104% | 89.1% | 82.8% | 69.9% | -26.6% (active) | 89.5% | 51% | 68% |
| OC(c1cc(-c2ccc(Cl)cc2)nc2c(Cl)cccc12)C1CCCCN1 (centres undefined) | -9.58% (active) | -54.8% (active) | -92.2% (active) | -87.4% (active) | -29.4% (active) | -89.1% (active) | -82.9% (active) | -75% (active) | -91.1% (active) |
| O=C1C=C(Cl)C(=O)c2ccccc21 | 99.6% | 88.8% | 84.5% | 101% | – | 11% | – | 110% | 93.2% |
| O=C1C=CC(=O)N1c1ccccc1 | 98.2% | 110% | 92% | 110% | – | -51.8% (active) | 102% | 94.5% | – |
| CCNc1nnnn1CC | 107% | 105% | 110% | 106% | – | 106% | 113% | – | 109% |
| Cc1cc(I)nc2ccccc12 | 95.1% | 102% | 105% | 106% | 93.5% | – | 111% | 105% | 106% |
| CN(C)CCN(C)CC(C)(C)C(=O)/C=C/c1ccc(Cl)c(Cl)c1 | -83.2% [100 µM] (active) | -98.4% [100 µM] (active) | -92.9% [100 µM] (active) | -72.8% [100 µM] (active) | – | -89.5% [100 µM] (active) | -82% [100 µM] (active) | -93.6% [100 µM] (active) | -90.3% [100 µM] (active) |
| O=[N+]([O-])c1ccc(N2CCN(Cc3ccccc3)CC2)c2c1no[n+]2[O-] | 13% | 69.7% | -31.7% (active) | -70.8% (active) | 25.6% | -74.1% (active) | -40.2% (active) | -4.19% (active) | -88.2% (active) |
| COc1ccc(C(Cn2ccnc2)Sc2ccc(Cl)c(Cl)c2)cc1 (centres undefined) | 82.8% | 91.3% | 85.5% | 78.2% | – | 60.2% | 88.1% | 77.8% | 87.6% |
| CN(C)c1ccc(/C=C/c2sc3ccc4ccccc4c3[n+]2C)cc1 | -25.9% (active) | -10.5% (active) | -73.3% (active) | -40.9% (active) | – | – | -14% (active) | -90.8% (active) | -85.8% (active) |
| O=[n+]1c2ccccc2n([O-])c2cc(Cl)ccc21 | 91.3% | 98.5% | 77.4% | 42.7% | – | 72% | – | 32.1% | 76.5% |
| COc1ccc(/C=C2/C(=O)ON=C2C)cc1 | 112% | 118% | 101% | 107% | 93.6% | 94.2% | 103% | 105% | 104% |
| CC1CC(C)(C)OB(OC(C)CC(C)(C)OB2OC(C)CC(C)(C)O2)O1 (centres undefined) | 93% | 102% | 91.6% | 111% | 101% | 81.6% | 93.8% | 98.4% | 93.8% |
| O=C(Cc1ccccc1)C(F)(F)F | 103% | 94.2% | 102% | 103% | – | 107% | 105% | 94% | 104% |
